Screening results from PubChem.
Hits are enriched below; roughly 27% of the tested compounds scored in any of these assays.
CYP2C19 act: human CYP2C19 activators, primary screen, biochemical, luminescence; 96,000 tested, under 10 active; recombinant CYP2C19, luciferin-H EGE luminescence; stronger effect = higher value; 0 = fully inhibited enzyme, 1 = untreated enzyme; activation factor at 5 µM;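 active = activation factor of at least 2 at 5 µM in the primary screen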
sEH act: soluble epoxide hydrolase activators, primary screen, biochemical, human sEH | purified human sEH enzymatic activity, activator screen | activation, % at 2 µM | 91,000 compounds, 0.04% hits; in the data active = activation above about 37%
CYP2C19 inhib: blockers of cytochrome P450 2C19 activity – biochemical, luminescence, ADME assay, primary screen; P33261; CYP2C19 Supersomes, luciferin-H EGE luminescence, 30 min; inhibition, % at 5 µM; 96,000 compounds, 21% hits; AID 778, 2007;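 active = CYP2C19 inhibition above a set limit at 5 µM in the primary screen, cut at about 50% in these data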
sEH inhibitor: soluble epoxide hydrolase inhibitors, primary screen, biochemical, human sEH. recombinant human sEH enzymatic activity assay. inhibition, % at 2 µM. 91,000 compounds, 0.34% hits. AID 707, 2007; in the data active = inhibition above about 80%
CYP2C9 inhib: blockers of cytochrome P450 2C9 activity – biochemical, luminescence, ADME assay, primary screen; P11712; CYP2C9 Supersomes, luciferin-H conversion; inhibition, % at 5 µM; 96,000 compounds, 20% hits; AID 777, 2007;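 active = blocking of liver enzyme CYP2C9 beyond about 50% at 5 µM, limit read from the data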
Target sequence (P11712 whole entry, looked up): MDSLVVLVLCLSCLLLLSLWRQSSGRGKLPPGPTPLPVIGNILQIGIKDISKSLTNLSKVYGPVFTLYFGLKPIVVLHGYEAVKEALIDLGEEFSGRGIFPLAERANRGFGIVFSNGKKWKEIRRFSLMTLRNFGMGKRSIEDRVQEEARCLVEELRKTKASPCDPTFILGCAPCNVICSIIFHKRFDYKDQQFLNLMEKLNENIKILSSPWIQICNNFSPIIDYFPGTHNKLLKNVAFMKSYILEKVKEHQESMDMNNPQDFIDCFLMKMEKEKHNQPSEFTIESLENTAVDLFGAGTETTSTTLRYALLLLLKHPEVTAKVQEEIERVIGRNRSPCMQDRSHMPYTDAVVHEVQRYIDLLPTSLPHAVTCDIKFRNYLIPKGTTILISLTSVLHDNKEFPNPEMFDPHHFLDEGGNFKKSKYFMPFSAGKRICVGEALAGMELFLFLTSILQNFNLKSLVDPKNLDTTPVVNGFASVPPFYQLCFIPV
CYP2C9 act: human CYP2C9 activators, primary screen, biochemical, luminescence | recombinant CYP2C9, luciferin-H conversion; stronger effect = higher value; factor 1 = untreated enzyme, 0 = blocked | 96,000 compounds, 1.4% hits | activation factor at 5 µM | AID 1024, 2008;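 active = activation factor of 2 or more for CYP2C9 at a 5 µM dose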
Large screens that a line does not name were inactive.

CCOc1ccccc1N1CCN(Cc2ccco2)CC1	CYP2C19 inhib 51
Cc1nc(NC(=O)c2ccccc2)sc1-c1csc(Nc2ccc(Cl)cc2Cl)n1	CYP2C19 inhib 65
COC(=O)COc1ccc(Oc2cc(C)nc(SC)n2)nn1	none
O=C(c1ccc(S(=O)(=O)NCC2CCCO2)cc1)N1CCc2ccccc21 (centres undefined)	none
O=C(CSc1nnc(COc2cccc3cccnc23)o1)N1CCc2ccccc21	none
C/C(CC(=O)Nc1ccccn1)=N\NC(=O)Cc1cccc2ccccc12	none
COc1ccc(S(=O)(=O)Nc2ccccc2C(=O)NCc2ccco2)cc1Br	CYP2C9 inhib 50.7
Cn1c(SCC(=O)NCC2CCCO2)nnc1-c1c[nH]c2ccccc12 (centres undefined)	none
COC(=O)c1[nH]c2cccc(Cl)c2c1NC(=O)CN(C)C1CCCCC1	CYP2C9 inhib 63
Cc1ccc(S(=O)(=O)N2CCN(S(C)(=O)=O)C2)cc1	none
O=S(c1ccc2ccccc2c1)c1cnns1 (centres undefined)	CYP2C19 inhib 75
CCOc1ccc(S(=O)(=O)N(CC(=O)Nc2cc(C)on2)Cc2ccccc2Cl)cc1	CYP2C19 inhib 71.4, CYP2C9 inhib 82.5
c1csc(Cc2nc(-c3ccc(-n4cccc4)cc3)no2)c1	none (no result: CYP2C19 act, CYP2C19 inhib, CYP2C9 inhib, CYP2C9 act)
Cc1[nH]nc2c1C(CCc1ccccc1)C(C#N)=C(N)O2 (centres undefined)	CYP2C19 inhib 74 (no result: sEH act, sEH inhibitor)
Cc1ccccc1-n1c(SCC(N)=O)nc2sc(-c3ccccc3)cc2c1=O	CYP2C19 inhib 62.7, CYP2C9 inhib 84.1
CCOC(=O)c1c(CNCCN(CC)CC)n(C)c2cc(Br)c(OC)cc12	none
O=C(CN1C(=O)COc2ccccc21)N(Cc1cccnc1)Cc1cccc(F)c1	CYP2C19 inhib 87, CYP2C9 inhib 91
CCNc1nc(N)c(C(=C(C#N)C#N)c2ccccc2)s1	none
COc1ccc2[nH]c(=O)c(CN(Cc3cccs3)Cc3nnnn3C(C)(C)C)cc2c1	CYP2C19 inhib 91, CYP2C9 inhib 88
CS(=O)(=O)N(CC(=O)NCC1CCCO1)c1ccc(F)c(Cl)c1 (centres undefined)	CYP2C19 inhib 60
O=C(NCc1ccccc1)c1cccnc1N1CCOCC1	none (no result: CYP2C19 act, CYP2C19 inhib, CYP2C9 inhib, CYP2C9 act)
CCCc1cc(=O)[nH]c(SCCOC(=O)c2ccccc2)n1	CYP2C19 inhib 54, CYP2C9 inhib 71
CCOC(=O)c1cc2cc(OC)ccc2nc1C	none (no result: CYP2C19 act, CYP2C19 inhib, CYP2C9 inhib, CYP2C9 act)
O=C(Nc1ccc2c(c1)OCCO2)C1CCN(c2nnnn2-c2ccccc2)CC1	none
Cc1ccc(S(=O)(=O)NNC(=O)c2sc3nc(C)cc(C)c3c2-n2cccc2)cc1	CYP2C19 inhib 80.6, CYP2C9 inhib 98.9
Cc1ccc(S(=O)(=O)C2(C(=O)Nc3cccc(F)c3)CC2)cc1	CYP2C19 inhib 95.4 (no result: sEH act, sEH inhibitor)
COc1ccccc1-c1c(C#N)c(SCC(=O)N2CCCC2)nc(C)c1C(N)=O	none
COC(=O)C1=C(C)N(c2cccc(Cl)c2)C(=O)C1	CYP2C19 inhib 64
CCCCNC(=O)c1cc2c(=O)n3cccc(C)c3nc2n(Cc2ccncc2)c1=N	CYP2C19 inhib 64.6
CCOC(=O)C1=C(C)NC(=O)NC1c1ccc(OCC(=O)OC)c(OC)c1 (centres undefined)	none (no result: sEH act, sEH inhibitor)
O=C(NC12CC3CC(CC(C3)C1)C2)c1ccc(COc2ccc(Cl)cc2[N+](=O)[O-])o1	CYP2C9 inhib 75
C=CCOc1ccccc1/C=c1\sc2nc(=O)c(C)nn2c1=O	none (no result: CYP2C19 act, CYP2C19 inhib, CYP2C9 inhib, CYP2C9 act)
CCCCC1=NN2C(=N)CC(=O)N=C2S1	none
O=C(Nc1cc(C(F)(F)F)ccc1N1CCOCC1)c1ccc(F)cc1	CYP2C19 inhib 77
CCOC(=O)N1CCN(C(=O)CCCn2c(=S)[nH]c3ccccc3c2=O)CC1	CYP2C19 inhib 52.0
CCOC(=O)N1CCC(NC(=O)c2cc(C)c3c(C)nn(-c4ccccc4)c3n2)CC1	none
Cn1nc(-c2ccc(N3CCOCC3)c(NC(=O)COc3ccccc3)c2)c2ccccc2c1=O	none (no result: CYP2C19 act, CYP2C19 inhib, CYP2C9 inhib, CYP2C9 act)
Cc1noc(C)c1COc1cccc(C(=O)OC(C)C(=O)Nc2ccc3c(c2)OCO3)c1 (centres undefined)	CYP2C9 inhib 81
CCCn1c(-c2cccs2)nc2nc3ccccc3nc21	none
CCCC(=O)Nc1c(C)nn(C(=O)CCC)c1C	none
COc1ccc(-n2c(C)c3c(OC)cccc(=O)c3c2C)cc1	CYP2C19 inhib 81.3, CYP2C9 inhib 58.2
c1ccc2c(c1)Cc1cc(CN3CCOCC3)ccc1-2	CYP2C19 inhib 61.9
NC(=O)C1CCN(S(=O)(=O)c2cccc(S(=O)(=O)N3CCCCC3)c2)CC1	none (no result: sEH act, sEH inhibitor)
CCOc1ccc(N2C(=O)C3C4C=CC(CC4)C3C2=O)c([N+](=O)[O-])c1 (centres undefined)	none
Cc1ccc(NS(=O)(=O)c2cc(C(=O)O)ccc2Cl)c(C)c1	none (no result: CYP2C19 act, CYP2C19 inhib, CYP2C9 inhib, CYP2C9 act)
COc1ccc(S(=O)(=O)N2Cc3ccccc3CC2C(=O)Nc2ccc(O)cc2)cc1OC (centres undefined)	CYP2C19 inhib 80, CYP2C9 inhib 91
COc1ccc(C)cc1S(=O)(=O)N(C)CC(=O)NC1CCCCC1	none
CCn1nnc(-c2ccccc2NS(=O)(=O)c2ccc(C(=O)OC)cc2)n1	CYP2C19 inhib 98, CYP2C9 inhib 73
CCC(=O)N1CCc2cc(S(=O)(=O)CCC(=O)NCc3ccc4c(c3)OCO4)ccc21	none
COc1ccc(CC(=O)Nc2c3c(nn2-c2cccc(C)c2C)CS(=O)C3)cc1OC (centres undefined)	CYP2C19 inhib 79
COc1ccccc1NC(=S)NCCc1ccc(Cl)cc1	CYP2C19 inhib 70.6
CCCCCCOC(=O)C(C#N)c1nc2ccccc2nc1N1CCN(C)CC1 (centres undefined)	none
COCCN=C1Sc2nc3ccc(C)cc3cc2CN1Cc1ccco1	CYP2C19 inhib 58.8, CYP2C9 inhib 68.4
CN(c1ccc(OCC(=O)NC2CCCC2)cc1)S(=O)(=O)c1cccs1	CYP2C9 inhib 72
O=C(CSCc1cnn(-c2ccccc2)c1-n1cccc1)NCC1CCCO1 (centres undefined)	CYP2C19 inhib 80, CYP2C9 inhib 79
COc1ccc(CNC(=O)Cn2cc([N+](=O)[O-])nc2C)cc1	none
CCc1ccc2oc(-c3cc(N)ccc3Cl)nc2c1	CYP2C19 inhib 53 (no result: sEH act, sEH inhibitor)
CCC1(CC)Cc2ccccc2C(Nc2c(C)n(C)n(-c3ccccc3)c2=O)=N1	none
O=C(c1cccn2c(=O)c3ccc(Cl)cc3nc12)N1CCN(Cc2ccc3c(c2)OCO3)CC1	CYP2C9 inhib 70
CCN(CC)CCOC(=O)c1c(C)oc2ccc(OC)cc12	none
CCc1nnc(NC(=O)COC(=O)CN2C(=O)c3ccccc3C2=O)s1	none
N#CCCN(Cc1cccnc1)S(=O)(=O)c1ccc(S(=O)(=O)NC2CCCCC2)cc1	CYP2C19 inhib 59.1
COc1cc2c(cc1OC)C(C(=O)N1CCN(c3ccccn3)CC1)C(c1cccs1)N(C)C2=O (centres undefined)	none
